Among the data in publication PMC12136788 are binding signal values, retold here.

Residue numbers refer to the chain shown, from its start. The full ranking holds about 24,000 sequences; the median of “enrichment r” is about 0.99, and the highest 2% start at about 3.7. Shown is part of a subset that was picked to be rich in the highest values.

T1: UNK ZnF1-3 (human, UniProt Q9C0B0 31-174)
T1 sequence: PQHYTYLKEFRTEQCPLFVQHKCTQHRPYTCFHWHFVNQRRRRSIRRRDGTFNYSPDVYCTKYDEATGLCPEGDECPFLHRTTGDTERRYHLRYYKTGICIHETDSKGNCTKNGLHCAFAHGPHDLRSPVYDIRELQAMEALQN

B1: 129217275_129261777_1030_CDS_ENSMUSG00000036155_ENSMUST00000038361|mouse|control|control (ssRNA)
RNA: GGGAGUUCUACAGUCCGACGAUCGUAGCCAUCCAUAGGAGGCAAUACACAUUUUUCCUGAACUCCAUUAAUGAUAUCUGCCACAUUAAUUUUCUCAAGCGACACCAAGCUGGGGACAGCCGUGGUGGAGUUGGUGGAGUUCGCCAACAGAGGAUUGAGCAUCA
B2: 107042093_107043494_1117_CDS_ENSMUSG00000031878_ENSMUST00000034349|mouse|control|control (ssRNA)
RNA: GGGAGUUCUACAGUCCGACGAUCAACAGACUGAAGCAAUUUGGCAACGUGAUUGCCUACAGCAGCAGCAUCUUUCUUUGCUUUCUCUCGGUAAACAUUCUGCAGUUUUAUGUAUUUGUUUGAAUCUGCAAUCAUAUCAGGAAUCAACAGAGGAUUGAGCAUCA
B3: chr7:141441981:141441982:+_ENSG00000106028_ENST00000265304|hu_mus|hu_hu_hu_mus_False|58_58 (ssRNA)
RNA: GGGAGUUCUACAGUCCGACGAUCCUCAUGUCUUACAAACUGACGAAAUACCUGUAACACAGGUCUUCGAAACAUGGCUUCUAUUUUUCUUACAACCUAAUCUUUAGGCUUUUCCUAAAGGAAAGAAAGAAAAGAGAAAAAUGACAACAGAGGAUUGAGCAUCA
B4: chrX:16871948:16871949:-_ENSG00000102054_ENST00000404022|hu_mus|FALSE|FALSE (ssRNA)
RNA: GGGAGUUCUACAGUCCGACGAUCAGUAAAGAUUGCUUUAGCAUCCACAAUUUUGCCUUCCUUUGGUCCUGCAUUUAUAUCCCACAGGCAGACAGUAUGGUCAUCAGAUGCACUCAGGAGAUGCCCACUCAGAUUAGAAUUCCACAACAGAGGAUUGAGCAUCA
B5: chr22:35691198:35691199:+_ENSG00000100281_ENST00000216106|hu_mus|FALSE|FALSE (ssRNA)
RNA: GGGAGUUCUACAGUCCGACGAUCACAGUCCUGUGAGAAGCUUAGCUGUGACAGCAGUCGGGCUAUGGGAAGGAGUUCCCUAGGAUGCCAGCUGGCUACAUGGUCCCCAAAGGUUUACUGUGAUGCUGCCUCGUUCCAUCCAGGCAACAGAGGAUUGAGCAUCA
B6: chr9:14812383:14812384:-_ENSMUSG00000031934_ENSMUST00000164273|mus_mus|mus_mus_mus_hu_True|28_48 (ssRNA)
RNA: GGGAGUUCUACAGUCCGACGAUCAUAGCCCAGGUAGAUACACGCUAACAGUAUAAUGAUGAGUGUCAGCAGGCGGCAGCUAAUGUAUUUCAUGAUUAAAUUAUUAGAGUUCUUUUUUGUCUUCAAGUACUGCUCCACAAUUGGCAACAGAGGAUUGAGCAUCA
B7: chr9:14812383:14812384:-_ENSMUSG00000031934_ENSMUST00000164273|mus_mus|mus_mus_mus_hu_True|38_48 (ssRNA)
RNA: B6 RNA with U101G, U103C, G108A, C111U, U114C
B8: chr9:14812383:14812384:-_ENSMUSG00000031934_ENSMUST00000164273|mus_mus|mus_mus_mus_hu_True|48_48 (ssRNA)
RNA: B6 RNA with G108A, C111U, U114C
B9: chr1:6284582:6284583:-_ENSG00000116237_ENST00000343813|hu_hu|motif|central (ssRNA)
RNA: GGGAGUUCUACAGUCCGACGAUCAGCUAGGAAUACCCCUUUGAAUGUGUACUGCUACUUAUAAAAAAUAGGUAUGUAGCGGUGAUUAAAUAGAUGAAGGGCCAAAGCAUCCUAUGAGGAAGUAUUUUUAAAAUUGUAUAGAUGCAACAGAGGAUUGAGCAUCA
B10: chr1:6284582:6284583:-_ENSG00000116237_ENST00000343813|hu_hu|FALSE|FALSE (ssRNA)
RNA: B9 RNA with G80U, G81A
B11: chr12:1897663:1897664:+_ENSG00000006831_ENST00000357103|hu_mus|FALSE|FALSE (ssRNA)
RNA: GGGAGUUCUACAGUCCGACGAUCGCUUUGUGAUUUCAGCAACUUAUAGAGGGGAGAGAGGAAAUACUGAAAAAGGCCACUAUUUAAUGAUGAGAGAGUGAAGGUGUACAGGUUCCUAACCAGCCUAGGGCCAAAAAAGGAGACCAACAGAGGAUUGAGCAUCA
B12: chr9:14812383:14812384:-_ENSMUSG00000031934_ENSMUST00000164273|mus_mus|mus_mus_mus_hu_True|68_98 (ssRNA)
RNA: B6 RNA with C42U, U45C, G68C, G72C, U87C, C90G, G108A, C111U, U114C
B13: chr12:1897663:1897664:+_ENSG00000006831_ENST00000357103|hu_mus|motif|central (ssRNA)
RNA: B11 RNA with U80G, A81G
B14: chrX:98862621:98862622:+_ENSMUSG00000034160_ENSMUST00000044475|mus_hu|mus_mus_mus_hu_False|78_78 (ssRNA)
RNA: GGGAGUUCUACAGUCCGACGAUCCUGCAUCUCCUUUAGAGUGUUUCCCAUAUUAGAAUAAGCAUCAGCAAAGGUAGGACUGAUUCGAAUAGCCUCCUUAUAAUGCAUCAGAGCUUCCUGCAGUUUUCCCUGCUGCUGCAGUACCAACAGAGGAUUGAGCAUCA
B15: chr2:217001844:217001845:+_ENSG00000079246_ENST00000392132|hu_hu|hu_hu_hu_mus_False|98_108 (ssRNA)
RNA: GGGAGUUCUACAGUCCGACGAUCACCGACUUGAGGAUUAGCUCUUUUGUCAUAAGCAUAUCGGACGAUGGCGACCAUGUUUAACUCAUCCAAAGCAUGAACGAGAGAGGAAAGGGCAACAGCUGCCGCCUCAUCAUCCUUUGCCAACAGAGGAUUGAGCAUCA
B16: chrX:132781199:132781200:+_ENSMUSG00000042712_ENSMUST00000048687|mus_hu|motif|central (ssRNA)
RNA: GGGAGUUCUACAGUCCGACGAUCUGCUAAUAAAAAGCAAGCUAUAUGGUAUUGUUAAUAUCAGAUAAAAAUCAAGGUAAACGGCAUUAAAUAGGGGUAAGGAUGGUUUCGAUUAACCUUCCAACGCAUCACUAUAAGUUUGUUCAACAGAGGAUUGAGCAUCA
B17: chr15:90999404:90999405:+_ENSG00000140575_ENST00000268182|hu_hu|FALSE|FALSE (ssRNA)
RNA: GGGAGUUCUACAGUCCGACGAUCCUGCAGAGUCUUUUGGGCAUCACCUUCAUCCAGGGCUUCAUUAAUUAAACCAAUGGCUAAAAUCCUCUCAUGUUCCUCUUGCACCACCAGGUUCACAUGGUCCACGCAAGCUUGGAUAUCCAACAGAGGAUUGAGCAUCA
B18: 126502921_126503041_1455_ncRNA_ENSMUSG00000006728_ENSMUST00000140254|mouse|control|control (ssRNA)
RNA: GGGAGUUCUACAGUCCGACGAUCUGGUCGGCUUCAGAGUUUCCACAGAAGAGAGGCCUAAGGCAGAAAAAGACUCAAAGUAUGUGUUAUAUCAAAAAUAGGGGAGUGGGGGCUGGAGAGACGGCUCAGCAGAUAAGACUGCUCCAACAGAGGAUUGAGCAUCA
B19: chr7:34932688:34932689:-_ENSMUSG00000052997_ENSMUST00000102746|mus_mus|FALSE|FALSE (ssRNA)
RNA: GGGAGUUCUACAGUCCGACGAUCCAAGAGCUUCUUUCUUGGGUUUGGCUGCUUAUUCAAAAAAAUAGUUCUACACUGGUCUAUUUUUCCAGAUAAAAUCUUUAAUCCUUCCAACACUAUCAAGCCGGCGAUCACUGCAUUAGUCAACAGAGGAUUGAGCAUCA
B20: chrX:132781199:132781200:+_ENSMUSG00000042712_ENSMUST00000048687|mus_hu|FALSE|FALSE (ssRNA)
RNA: B16 RNA with G82U, G83A
B21: 31404426_31405736_1086_CDS_ENSG00000196792_ENST00000355683|human|control|control (ssRNA)
RNA: GGGAGUUCUACAGUCCGACGAUCAGUCACUAAAAAAUCAAAUUCUUUCAGUGCUUCCUCAGUAUCAGGAUCGUCAGUUAGGUCAGCAGCUAAACCUUCAUUACCUAUUUUAUGUUUAUUCAUCCGAUGUUUGUCUUUUCCUUCCAACAGAGGAUUGAGCAUCA
B22: 63494515_63562186_783_3pUTR_ENSMUSG00000025964_ENSMUST00000114107|mouse|control|control (ssRNA)
RNA: GGGAGUUCUACAGUCCGACGAUCUAGUGGAUCUCCACGUAGUCAGAAGAUAGCAAACCAUUGUUCAGUGUGAGGUCAAGAAUGAACUUGGAGCCGAAAGCUUCGAUCUGGAAGCUUGCCUGGGCCAGAUGCACAGCCUUAUUGCAACAGAGGAUUGAGCAUCA

The assay has as its target T1, UNK ZnF1-3. In words: nsRBNS (natural sequence RNA bind-n-seq); RBNS binding buffer (assumed for nsRBNS): 25 mM Tris pH 7.5, 150 mM KCl, 3 mM MgCl2, 0.01% Triton X-100, 500 ug/ml BSA, 20 U/ml SUPERase-In, 4 C; UNK is unkempt and MSI1 is Musashi-1; names of the RNAs are library labels; protein concentration not given here; high values mean tight binding.
In turn, B1 gave a binding signal of 1.11 enrichment R. As for B2, the figure is 1.02 enrichment R. As for B3, the figure is 0.678 enrichment R; as for B4, 1.03 enrichment R. As for B5, the figure is 1.01 enrichment R; as for B6, 3.67 enrichment R.

In turn, B7 registered a binding signal of 1.52 enrichment R. As for B8, the figure is 3.85 enrichment R; as for B9, 6.98 enrichment R. As for B10, the figure is 6.19 enrichment R; as for B11, 3.52 enrichment R; as for B12, 1.27 enrichment R.

The molecule B13 gave a binding signal of 3.48 enrichment R. Molecule B14 showed a binding signal of 1.09 enrichment R.

B15 registered a binding signal of 2.19 enrichment R.

In the case of B16, the binding signal was determined as 5.74 enrichment R. B17 had a binding signal of 1.38 enrichment R.

Consider B18, for which the binding signal was 3.33 enrichment R. As for B19, the figure is 1.12 enrichment R; as for B20, 5.13 enrichment R. As for B21, the figure is 0.927 enrichment R; as for B22, 1.25 enrichment R.
